IDH1 R132H inh – human IDH1 R132H inhibition. O75874. IDH1-R132H enzyme, NADPH consumption, diaphorase/resazurin fluorescence. Potency, µM (doses to about 76.6 µM), for the others: at the highest dose activity change, negative = inhibition, usual class: inhibitors. hit rate 0.093% among 390,000. AID 602179; further: on the % scale 0 is the no-effect control and ±100 the full control effect; nearly all actives have a fitted effect of over 65% in size
Target sequence (O75874 whole entry R132H, stated change not applied): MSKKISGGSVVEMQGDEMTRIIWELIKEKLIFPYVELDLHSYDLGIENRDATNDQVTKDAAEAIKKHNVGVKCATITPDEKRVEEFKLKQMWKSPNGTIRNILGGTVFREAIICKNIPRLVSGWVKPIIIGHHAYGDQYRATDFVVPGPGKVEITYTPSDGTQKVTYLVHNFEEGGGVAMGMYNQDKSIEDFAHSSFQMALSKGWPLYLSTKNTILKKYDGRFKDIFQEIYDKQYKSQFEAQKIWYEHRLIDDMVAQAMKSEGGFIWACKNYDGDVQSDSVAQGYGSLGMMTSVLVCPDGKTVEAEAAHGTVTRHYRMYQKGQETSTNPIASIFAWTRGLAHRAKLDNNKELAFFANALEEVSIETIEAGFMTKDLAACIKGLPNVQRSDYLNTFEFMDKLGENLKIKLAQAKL
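IDH1-R132H (0.5 ug/mL) preincubated 30 min with compound, then NADPH (0.016 mM) and alpha-KG (2 mM) added; 80 min at RT, pH 7.5. Remaining NADPH coupled via diaphorase/resazurin to fluorescence (540/590 nm); concentration-response curves normalized to no-enzyme control.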
A549 tox – A549 cytotoxicity, counter-screen for Nrf2 inhibitors | A549 ARE-Fluc cells, CellTiter-Fluor viability, 18-24 h | Potency, µM (highest dose often 46 µM), inactives show at the highest dose activity change, negative = cytotoxicity, most hits filed as inhibitors | hit rate 0.16% among 390,000; further: on the % scale 0 is the no-effect control and ±100 the full control effect
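Cytotoxicity counterscreen: CellTiter-Fluor fluorescence was measured in A549 ARE_Fluc cells after 18-24 h of compound exposure in a concentration series. The subsequent BugLite luminescent read reports ARE-luciferase activity.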
ELG1 repair inh – inhibitors of ELG1-dependent DNA repair in HEK293T cells | hit rate 2.3% among 330,000 | HEK293T ELG1-luciferase reporter, luminescence, 16 h; DNA damage induced by 5-fluorouridine | Potency, µM (doses to about 46.1 µM), for the others: at the top dose activity change, negative = inhibition, actives largely listed as inhibitors | AID 504467; further: on the % scale 0 is the no-effect control and ±100 the full control effect; nearly all actives have a fitted effect of over 55% in size
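5-Fluorouridine DNA damage + compound/DMSO, 2,000 cells/well, 16 h, 37 °C/5% CO2. ONE-Glo, 30 min RT, luminescence. Readout = decrease in reporter signal.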
Nrf2 activator – Nrf2 pathway activation. Potency, µM (top dose mostly 46.1 µM), inactives show at the top dose activation, hits mostly activators. AREc32 ARE-luciferase reporter (MCF7-derived line), luminescence, 24 h. hit rate 0.31% among 410,000; further: % of control where 0% means no effect; nearly all actives have a fitted effect of over 65% in size
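Luminescent ARE reporter assay in AREc32_Fluc cells: overnight plating at 37 deg C, 24 hr compound incubation, Steady-Glo added, 30 min RT before reading.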
Nrf2 inh – blocks Nrf2 signaling; A549 ARE-Fluc reporter, luciferase luminescence, 18-24 h; Potency, µM (titrated, usually from 46 µM), inactives show at the highest dose activity change, negative = inhibition, usual class: inhibitors; hit rate 2.1% among 360,000; further: on the % scale 0 is the no-effect control and ±100 the full control effect; nearly all actives have a fitted effect of over 60% in size
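Quantitative HTS in A549 cells stably bearing an antioxidant response element-firefly luciferase construct. Inhibition of Nrf2-driven transcription was scored by luminescence after 18-24 h of compound exposure at 37 °C.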
Active calls of the source: *; ? = inconclusive; / = no result given; [ ] = another dose, or the depositor's remark. This is a sample that favours compounds with a hit; in the whole collection about 3.8% have one here. The call rests on the fitted dose curve; in most records, active means well fitted curve in the direction sought with a large enough effect; inconclusive means small, poorly fitted or top-dose-only effect, or another doubt; inactive means no such curve, though single readings can be large; an effect the other way counts as inactive or inconclusive. Potency means the concentration at half of the fitted maximal effect.

SMILES | IDH1 R132H inh | A549 tox | ELG1 repair inh | Nrf2 activator | Nrf2 inh
NC(=O)/C=C\c1cn(-c2ccccc2)nc1-c1ccc2c(c1)OCCO2 | 2% | -25% | 16µM* | 5% | ?
COc1c(O)ccc(/C=N/NC(=O)c2ccc3c(c2)OCCO3)c1[N+](=O)[O-] | 0% | 2% | ? | 4% | 5.2µM*
CCN(Cc1ccccc1)S(=O)(=O)c1ccc(C(=O)N(CCCN(C)C)c2nc3c(C)c(C)ccc3s2)cc1 | 1% | ? | ? | 1% | 18µM*
O=C(NN=Cc1c(O)ccc2ccccc12)c1ccc2c(c1)OCO2 | 18% | ? | ? | 0% | 16µM*
Cc1ccc(-c2nnc(SCC(=O)N/N=C/c3ccc(C)s3)n2-c2ccc(C)cc2)cc1 | -16% | ? | ? | 0%[9.22 µM] | 21µM*
Cc1cc(C)c(/C=N/NC(=O)c2nnn(-c3nonc3N)c2CN2CCC(C)CC2)c(C)c1 | -6% | -9% | ? | 0% | -1%
COc1cc(CNc2nccn3ccnc23)cc(OC)c1 | / | / | / | 13% | /
CCCCC(CC)CNC(=O)c1ccc2c(=O)n(CCOC)c(=O)[nH]c2c1 (stereo not given) | -13% | -4% | / | 0% | ?
O=C(Nc1ccc(Oc2ccc(NC(=O)Nc3ccc([N+](=O)[O-])cc3)cc2)cc1)Nc1ccc([N+](=O)[O-])cc1 | 0% | ? | -15% | -1% | 16µM*
O=C1C(Cl)=C(N2CCN(c3ccccc3[N+](=O)[O-])CC2)C(=O)c2ccccc21 | 5% | -22% | ? | 7.9µM* | 1%
NC(=O)c1c(NC(=O)c2noc3c2CCCC3)sc2c1CCCC2 | 11% | -1% | / | 9% | ?
CCCCNC(=O)C(CC)Sc1nnc(-c2ccc(F)cc2)c(-c2ccc(F)cc2)n1 (stereo not given) | -12% | -3% | / | 6% | /
Cc1ccc(C)c(OCc2ccc(C(=O)NN)o2)c1 | 3% | 0% | ? | 0% | 0%
O=C(COc1ccccc1Cc1ccccc1)Nc1cccc(S(=O)(=O)N2CCOCC2)c1 | 0% | 6% | ? | 4% | ?
N#Cc1ccc(S(=O)(=O)N2CCN(c3nc(-c4ccccc4)nc4ccccc34)CC2)cc1 | / | -2% | / | / | 2%
COc1ccc(N2Cc3cccc(C(=O)Nc4ccc(C(C)C)cc4)c3C2=O)cc1 | / | 7% | / | 3% | ?
Cc1ccccc1OCCn1cc(C(=O)O)c2ccccc21 | -1% | -3% | 4% | 0% | -2%
COc1ccccc1CN(C)C(=O)c1cc(-c2cc(OC)c(OC)c(OC)c2)nc2ccccc12 | ? | -16% | 5.8µM* | 9% | ?
C=CC(=O)Nc1ccc(N(C)c2ccnc(Nc3ccc(N4CCN(C)CC4)cc3)n2)cc1 | 19% | 7.3µM* | -16% | 5% | 15%
Cc1sc(NC(=O)COc2ccccc2)c(C#N)c1-c1ccccc1 | -1% | -1% | ? | 3% | -14%
O=C(NCCCN1CCCCC1)c1ccc2c(c1)NC(=O)c1ccccc1S2 | -4% | 0% | 0% | -1% | 18%
COc1ccc(OC)c(C2CC(=O)N(c3cccc(C)c3)C3=C2C(=O)OC3)c1 (stereo not given) | 18% | -12% | / | 0% | -5%
Cc1cc(C)c(C)c(C(=O)C(=O)c2ccccc2)c1 | 0% | -15% | / | 0% | 2%
O=c1[nH]c(C2CCN(S(=O)(=O)Cc3ccccc3)CC2)nc2c1nnn2Cc1ccccc1 | 8% | 2% | 23µM* | 0% | 5%
O=C(COc1cccc(Cl)c1)NCC(c1cccs1)N1CCOCC1 (stereo not given) | 14% | -1% | ? | 0% | ?
CCCN(CCC)C(=O)C1CCN(c2cc(C)nc3c(-c4ccc(OC)c(OC)c4)c(C)nn23)CC1 | -6% | -2% | 6.5µM* | 3% | -28%
Cc1cc(NC(=O)C2CCCN2C(=O)Nc2cccc(Cl)c2)ccc1-n1cnnn1 (stereo not given) | 0% | -3% | -1% | -1% | 16µM*
CCOC(=O)N1CCN(C(=O)CCCn2c(=S)[nH]c3ccccc3c2=O)CC1 | 8% | 0% | / | -1% | -22%

From PubChem BioAssay
